Among all 320,000 compounds or so, about 2,100 (0.66%) were called active. Another 53% or so got no clear call; they are omitted. Calls come from the whole dose curve; as a rule, active = well fitted inhibition curve with a large enough effect in the signal ratio, with a control signal flat (not every such curve was filed as active); inconclusive = small, poorly fitted or top-dose-only effect, or effect the other way, or a change in a side signal; inactive = flat fitted curve, though single readings scatter; the % refers to the signal ratio. This excerpt belongs to a sample that is enriched for actives.
Potency is the fitted concentration of half-maximal effect.

The assay is described as follows: qHTS Assay for Lipid Storage Modulators in Drosophila S3 Cells.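 For cell number change: cells counted by Cell Tracker Red CMTPX staining in the red channel.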 For lipid storage change, negative = inhibition: % is set by controls: 0 for no effect and ±100 for the full control effect. The conditions noted are these: BODIPY lipid droplet fluorescence, 18-24 h, cells fed with added oleic acid; cell number change: measured here: cell count max response; series mostly up to 46.1 µM; lipid storage change, negative = inhibition: at the top concentration. An outline of the steps:
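Laser-scanning cytometry quantifies lipid droplet accumulation (500–530 nm total intensity; droplet/cell object ratio) in oleic acid-fed (400 uM added) Drosophila S3 cells treated with a concentration series. 20 uM Triacsin C defined 100% inhibition.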
For orientation: In qHTS, concentration-response curves come from the screen itself.
On to `CC1CCN(C(=O)CCNS(=O)(=O)c2ccccc2)CC1`, for which the “lipid storage change, negative = inhibition” value was -3.73% (inactive) and the cell number change was 9.54%.

For the molecule `CCC(C(=O)NCc1ccco1)N(C(=O)CNS(=O)(=O)c1ccc(C)cc1)c1ccccc1OC` (stereo unspecified), the “lipid storage change, negative = inhibition” value is 6.8% (inactive) and the cell number change was -11.8%.

`Cn1c(SCC(=O)Nc2ccc3nc(SCC(=O)NC4CC4)sc3c2)nnc1-c1ccccc1`: the “lipid storage change, negative = inhibition” value is -1.58% (inactive) and the cell number change was -15%.

`CC1CN(C(=O)COC(=O)c2cc(Cl)ccc2Cl)CC(C)O1` (stereo unspecified): the “lipid storage change, negative = inhibition” value was -9.51% (inactive) and the cell number change is -5.44%.

For `CN(C(=O)c1ccc(NC(=O)C2CC=CCC2C(=O)O)cc1)c1ccccc1` (stereo unspecified), the “lipid storage change, negative = inhibition” value is -13.4% (inactive) and the cell number change was 2.31%.

Turning to `O=C(c1ccc(F)cc1)C1CCN(Cc2ccc(F)cc2)CC1`, the “lipid storage change, negative = inhibition” value is 23.9% (inactive) and the cell number change turned out to be 16.1%.

On to `Cc1cccc(NC(=O)c2cc3c(=O)n4ccccc4nc3n(CC(C)C)c2=N)c1`, for which the “lipid storage change, negative = inhibition” value was 4.83% (inactive) and the cell number change is 2.38%.

`COCCN1C(=O)N[C@H](c2cccc(C(F)(F)F)c2)C(C(=O)OC)=C1C`: the “lipid storage change, negative = inhibition” value was -4.45% (inactive) and the cell number change was determined as 3.4%.

In the case of `Cc1cc(F)c(F)c(C(=O)N2CCC(C)CC2)c1Cl`, the “lipid storage change, negative = inhibition” value was 10.8% (inactive) and the cell number change was 0.433%.

As to `CC(C)Oc1ccc(/C=C/C(=O)NCC2COc3ccccc3O2)cc1` (stereo unspecified), the “lipid storage change, negative = inhibition” value was -7.62% (inactive) and the cell number change is -3.08%.

As for `Cc1ccc(N(C(C)C(=O)O)S(=O)(=O)c2c(C)n[nH]c2C)cc1` (stereo unspecified), the “lipid storage change, negative = inhibition” value is 14.2% (inactive) and the cell number change was 2.85%.

With `CCOC(=O)N1CCN(c2c(N3CCN(c4ccc(OC)cc4)CC3)c(=O)c2=O)CC1`, the “lipid storage change, negative = inhibition” value was 2.64% (inactive) and the cell number change worked out at 5.73%.

In the case of `Cn1ncc(Br)c1C(=O)Nc1ccc(F)cc1F`, the “lipid storage change, negative = inhibition” value was 7.86% (inactive) and the cell number change came out at 0.403%.

Turning to `Cc1ccc(OCC(O)CN2CCN(CCO)CC2)c(C)c1` (stereo unspecified), the “lipid storage change, negative = inhibition” value was -4.99% (inactive) and the cell number change was 3.63%.

For `COc1nc(C#N)nc(N(C)C)n1`, the “lipid storage change, negative = inhibition” value is -8.69% (inactive) and the cell number change was -4.25%.

With `O=C(NC1CCCCCC1)C1CCN(S(=O)(=O)c2ccc(F)cc2)CC1`, the “lipid storage change, negative = inhibition” value is 9.96% (inactive) and the cell number change worked out at -1.11%.

Consider `COc1ccc(/C=N\NC(=O)COc2ccc(Cl)cc2Cl)c(C(=O)O)c1OC`, for which the molecule was called inactive and the cell number change was 11.7%.

Consider `COc1cccc(CNS(=O)(=O)c2ccc3c(c2)CC(C)N3C(=O)C2CC2)c1` (stereo unspecified), for which the Potency was 11.6 µM (active) and the cell number change was -26.9%.

`O=C(NC1CC1)c1ccc(S(=O)(=O)NCC2CCCCC2)cc1`: the “lipid storage change, negative = inhibition” value is 1.43% (inactive) and the cell number change worked out at 6.17%.

With `COC(=O)C1(CCSC)NC(c2ccc(O)cc2)C2C(=O)N(c3ccc4c(c3)OCCO4)C(=O)C21` (stereo unspecified), the “lipid storage change, negative = inhibition” value is 9.79% (inactive) and the cell number change turned out to be 9.07%.

As for `O=C(N/N=C/c1ccco1)c1cc(-c2ccccc2)nc2ccccc12`, the Potency was 29.1 µM (active) and the cell number change worked out at -7.31%.

Turning to `CCCOC(=O)Cn1c(=O)c2cc3c(=O)n(CC(=O)OCCC)c(=O)c3cc2c1=O`, the molecule was classed as inactive and the cell number change was -10.2%.

For `O=C1N/C(=N/O)S/C1=C/c1cccnc1`, the “lipid storage change, negative = inhibition” value is -2.62% (inactive) and the cell number change was determined as 16%.

Regarding `CCN(CC)S(=O)(=O)c1ccc(OCC(=O)NC(=O)c2ccccc2OC)c([N+](=O)[O-])c1`, the “lipid storage change, negative = inhibition” value was -8.1% (inactive) and the cell number change is 2.39%.

As for `O=C(NNC(=O)c1ccc2ccccc2n1)c1ccc(O)cc1`, the “lipid storage change, negative = inhibition” value was 13% (inactive) and the cell number change is -5.74%.

As for `Cc1ccc(CNC(=O)CSc2nccn(-c3ccc(C)c(F)c3)c2=O)cc1`, the Potency is 14.6 µM (active) and the cell number change came out at -20%.

Take `O=C(Nc1ncc(Cc2cccc(C(F)(F)F)c2)s1)C1CCCO1` (stereo unspecified): the “lipid storage change, negative = inhibition” value was -2.84% (inactive) and the cell number change was -4.39%.

Take `COc1ccc2nc(SCC(=O)NC3CCCCC3)[nH]c2c1`: the “lipid storage change, negative = inhibition” value was 7.03% (inactive) and the cell number change turned out to be 19.4%.

Turning to `CN(Cc1c(C(=O)N/N=C/c2ccccc2)nnn1-c1nonc1N)c1ccccc1`, the Potency is 4.61 µM (active) and the cell number change was -11.2%.

Take `O=C(CN1CCc2ccccc21)NC(=O)NCc1ccco1`: the Potency was 6.51 µM (active) and the cell number change is 0.297%.

In the case of `CCCNc1c(NS(=O)(=O)c2ccc(NC(=O)CC)cc2)c(=O)oc2ccccc12`, the call was inactive and the cell number change worked out at -23.3%.

On to `CC(=O)c1cccc(NC(=O)c2cc(C)no2)c1`, for which the “lipid storage change, negative = inhibition” value is 1.89% (inactive) and the cell number change is 5.99%.

For `CCOc1ccc(CCNC(=O)C2CCN(c3nn4c(=O)cc(C)nc4s3)CC2)cc1OCC`, the Potency was 5.8 µM (active) and the cell number change is 3.17%.

Regarding `CCCOc1ccc(C(=O)O)cc1`, the “lipid storage change, negative = inhibition” value is -24.9% (inactive) and the cell number change came to 0.594%.

`O=C(CSc1nnc2c(Cl)cc(C(F)(F)F)cn12)Nc1ccc2c(c1)OCO2`: the “lipid storage change, negative = inhibition” value was 18.7% (inactive) and the cell number change is -8.45%.

Consider `Cc1oc(/N=C/c2ccccc2)c(C#N)c1C`, for which the call was inactive and the cell number change is 0.993%.

Regarding `O=C(NNc1nc2c(F)cccc2s1)c1cc(=O)c2ccccc2o1`, the “lipid storage change, negative = inhibition” value is -15% (inactive) and the cell number change was -1.04%.

For the molecule `COc1ccc(NS(=O)(=O)c2cc(NC(=O)Cc3c(F)cccc3Cl)ccc2OC)cc1`, the “lipid storage change, negative = inhibition” value is 6.88% (inactive) and the cell number change is -6.83%.

In the case of `O=[N+]([O-])c1ccc2c3n([n+]([O-])c2c1)CCN=C3c1ccc(Cl)cc1`, the call was inactive and the cell number change stood at 12.6%.

On to `CC(=O)NCCc1ccc(S(=O)(=O)N2CCOCC2)cc1`, for which the Potency was 18.4 µM (active) and the cell number change was -15.6%.

Consider `CC(OC(=O)CNC(=O)c1ccc(Cl)cc1)C(=O)NC1CCCCC1C` (stereo unspecified), for which the cell number change was 3.37% and the lipid storage change, negative = inhibition is -18.8% [at 0.0737 µM] (inactive).

In the case of `CC(=O)OCCc1c(C)nc2nc[nH]n2c1=O`, the Potency is 29.1 µM (active) and the cell number change is -16.2%.

Take `CC(C)C[C@H](NC(=O)c1nc[nH]c1C(=O)N(C)Cc1ccccc1)C(=O)OC(C)(C)C`: the “lipid storage change, negative = inhibition” value is -12.5% (inactive) and the cell number change was -15.1%.
